NadD inh: inhibitors of S. aureus NadD, primary screen, biochemical, colorimetric, uHTS; Nicotinate-nucleotide adenylyltransferase NadD (Staphylococcus aureus N315); purified NadD enzyme, colorimetric absorbance read-out; inhibition, % at 20 µM; 0.78% of 360,000 active; AID 602399, 2012; in the data active = inhibition above about 26%
rCAG RNA binder: binders of r(CAG) RNA repeats, primary screen, biochemical, fluorescence; r(CAG) RNA repeat, TO-PRO-1 dye displacement fluorescence; inhibition, % at 3 µM; AID 651821, 2012; 1.3% of 370,000 active;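 active = inhibition above the plate cutoff, the mean of all test compounds on that plate plus 3 SD, cut at about 35% in these data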;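 also: 0% = DMSO alone and 100% = 100 µM mitoxantrone as full dye displacement; higher means more dye released from RNA so lower well fluorescence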
FAS TE block: FAS thioesterase domain inhibitors, primary screen, biochemical, fluorescence intensity, uHTS. recombinant FAS-TE, OMFH fluorogenic substrate, fluorescence endpoint. 0.67% of 360,000 active. inhibition, % at 15 µM. AID 602261, 2012;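 active = compounds whose normalised, plate-corrected inhibition of enzyme fluorescence in the single-dose primary screen is 50% or more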;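 also: 0% = DMSO with enzyme and 100% = substrate without enzyme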
GRIN3A LBD mod: binders of NR3A ligand-binding domain, primary screen, biophysical, differential scanning fluorimetry, uHTS; 2.5% of 340,000 active; NR3A LBD differential scanning fluorimetry, Tm shift; 0% = protein alone, 100% = glycine-bound protein; Tm shift relative to glycine control, % at 25 µM;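 active = melting temperature shift of at least 10% of the positive control shift, at one fixed dose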
rCAG bind conf: small molecules binding CAG repeat RNA – biochemical, fluorescence, confirmation. r(CAG) RNA repeat, TO-PRO-1 dye displacement fluorescence. inhibition, % at 3 µM. shares compounds with rCAG RNA binder. 70% of 4,300 active;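 active = inhibition above a per-plate cutoff, the mean inhibition of sample wells plus 3 SD, cut at about 35% in these data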;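 also: loss of TO-PRO-1 fluorescence as compound displaces dye from 1x1 AA loop RNA; 0% = DMSO only wells and 100% = 100 µM mitoxantrone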
dCAG dye counter: displacement of TO-PRO-1 from CAG DNA duplex, counter-screen for rCAG RNA repeat binder project, biochemical, fluorescence, TO-PRO-1 dye, d(CAG) DNA oligo; shares compounds with rCAG RNA binder; d(CAG) DNA oligo TO-PRO-1 dye displacement; inhibition, % at 3 µM; 94% of 4,300 active; AID 652068, 2013;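 active = inhibition above its plate's cutoff, the mean test-well inhibition plus 3 SD, cut at about 4.8% in these data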;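 also: 0% = DNA dye mix with DMSO and 100% = 100 µM mitoxantrone; hits displace the dye from DNA and so lower well fluorescence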
dCAG dye DR: inhibitors of DNA CAG/GTC TO-PRO-1 complex, dose response, counter-screen for rCAG RNA repeat binder project, biochemical, fluorescence, TO-PRO-1 dye | shares compounds with rCAG RNA binder | DNA CAG/GTC duplex TO-PRO-1 dye displacement fluorescence | IC50, µM | 20% of 250 active | AID 686960, 2013; in the data active = IC50 below about 10 µM
Starred values were filed as active, the others as inactive; i = inactive; . = no result shown. In the library only some 4.3% were active in any assay of this set; here they are far more common.

SMILES	NadD inh	rCAG RNA binder	FAS TE block	GRIN3A LBD mod	rCAG bind conf	dCAG dye counter	others
COc1cc(/C=N/Nc2nc(C)nc3c2cnn3-c2ccccc2)ccc1O	9	41*	9	13*	27	9.7*
N#Cc1c(-c2ccccc2)cc(-c2ccccc2)nc1SCCC(=O)O	4	61*	2	-12	66*	28*	dCAG dye DR=>30
CN1C(=O)c2cc(NS(=O)(=O)c3cccc(F)c3)ccc2OC[C@@H]2O[C@H](CC(=O)O)CC[C@H]21	.	0	.	.	.	.
O=C(Cc1csc(NC(=O)Nc2ccc(Cl)cc2)n1)NC1CCCC1	3	40*	-3	13*	16	15*
O=C(NC(=S)Nc1sc2c(c1C(=O)O)CCCC2)c1ccccc1	8	72*	9	-5	56*	20*
COc1cccc(NC(=O)Nc2nnc(Cc3ccc(F)cc3)s2)c1	9	8	-4	0	.	.
O=C1N[C@@H](Cc2c[nH]c3ccccc23)COC(=O)[C@@H](Cc2ccc(F)cc2)C/C=C\C[C@H]1CC(=O)N(CCO)Cc1ccccc1	3	2	29	-2	.	.
O=S(=O)(Nc1nc2ccc(S(=O)(=O)N3CCCC3)cc2s1)c1ccc(F)cc1	23	69*	-3	-2	52*	20*
C[C@@H]1CN([C@@H](C)CO)C(=O)CCCn2nncc2CO[C@H]1CN(C)CC1CC1	.	0	.	.	.	.
COc1ccc(CC(=O)Nc2ccccc2N2CCCC2)cc1OC	3	-5	-1	-1	.	.
Cc1ccc(-c2c(C)cc3oc(=O)cc(-c4ccccc4)c3c2C)cc1	4	3	27	-1	.	.
Cc1ccc(N/N=C(/Sc2nnnn2-c2ccccc2)C(=O)c2ccccc2)cc1	5	68*	8	-7	53*	21*	dCAG dye DR=i
O=C(C1CCCN1S(=O)(=O)c1ccc(Cl)c(Cl)c1)N1CCCCC1 (configuration not stated)	-4	-10	-9	-1	.	.
Cc1ccc(S(=O)(=O)N2[C@@H](c3ccc(F)cc3)C(C(=O)O)=C[C@H]2CC2CCCC2)cc1	2	51*	5	-3	57*	17*
CSc1nnc(N2C(=O)C(O)=C(C(=O)c3ccc(C)o3)C2c2ccc(C)cc2)s1 (configuration not stated)	15	39*	-3	2	32	5.6*
Cn1c(SCC(=O)Nc2ccc(S(=O)(=O)Nc3nccs3)cc2)nc2sc3c(c2c1=O)CCCC3	.	74*	.	.	77*	43*
CC(C)(C)c1ccc(S(=O)(=O)NC(=O)C2(C)CCN2C(=O)CC2CCCCC2)cc1 (configuration not stated)	3	44*	-6	.	31	5.3*
Cc1nc(N)sc1-c1csc(Nc2ccc(Cl)cn2)n1	25	20	3	6	.	.
O=C(O)c1ccc(N/N=C/c2ccnc3ccccc23)cc1	-5	4	-2	-6	.	.
Cc1onc(-c2ccc(Cl)cc2)c1-c1ccn(S(=O)(=O)c2ccccc2)n1	.	3	.	.	.	.
C=CCn1c(=NC(=O)c2cc(Cl)sc2Cl)sc2cc(S(N)(=O)=O)ccc21	17	10	-2	-437	.	.
COc1cc(C(=O)Nc2nnc(S(=O)(=O)N3CCCCCC3)s2)cc(OC)c1OC	1	52*	-1	-4	53*	14*
C=CCN1C(=O)[C@@H](CC(=O)N2CCCC2)[C@]2(C(=O)OCC)CCCCC/C=C/12	.	5	.	.	.	.
CCOC(=O)CC[C@@H]1CC[C@]2(CCCN(Cc3cccs3)C2)O1	.	-3	.	.	.	.
